Screening data from PubChem.
Shown are actives, neighbours in structure and some others; about 19% of the full set was active somewhere.
TDP1 cell CPT: growth inhibition of DT40 Tdp1-/-;hTDP1 cells with camptothecin (screen for TDP1 inhibitors) | chicken DT40 Tdp1-/-;hTDP1 cells + 20 nM CPT, ATP luminescence, 48 h | Potency, µM (highest dose often 46.2 µM), for the others: at the highest dose activity change, negative = growth inhibition, hits mostly inhibitors | 420,000 tested, 12% active | AID 686979; note: potency is the fitted concentration of half-maximal effect; nearly all actives have a fitted effect of over 55% in size
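Chicken DT40 Tdp1-/- cells complemented with human TDP1, 400 cells/well, exposed to compounds plus 20 nM camptothecin for at least 48 h at 37 C; viability read as ATP content by CellTiter-Glo luminescence.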
Giardia killer: kills Giardia lamblia; Giardia lamblia trophozoite viability; 340,000 tested, 0.15% active; activity change, % at 7.66 µM, hits read low; in the data active = activity change below about -80%; inconclusive = between about -30% and that limit;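 note: parasites exposed to compound for two days anaerobically before the ATP read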
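ATP-content bioluminescence gauges trophozoite survival. Cells (100/well) receive compound and incubate anaerobically for 48 hrs at 37 deg C; detection reagent follows for 15-30 min at room temperature.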
TDP1 cell noCPT: qHTS for Inhibitors of human tyrosyl-DNA phosphodiesterase 1 (TDP1): qHTS in cells in absence of CPT. DT40 Tdp1-/- hTDP1 cells, no CPT, ATP luminescence, 48 h. Potency, µM (highest dose often 46.2 µM), for inactives: at the highest dose activity change, negative = growth inhibition, hits mostly inhibitors. 420,000 tested, 15% active. AID 686978, 2013; note: potency is the fitted concentration of half-maximal effect; nearly all actives have a fitted effect of over 55% in size
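Cells were dispensed at 400 per well, compounds added by pin tool, plates incubated ≥48 hr at 37 °C, then CellTiter-Glo added for 30 min at room temperature before luminescence reading. Line: DT40 Tdp1-/- complemented with hTDP1; camptothecin omitted.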
IL1B secr inh: inflammasome signaling inhibition, IL-1 beta readout. 360,000 tested, 4.7% active. THP-1 LPS/ATP IL-1B secretion, AlphaLISA, 16 h; hits give low values. activity change, % at 57.5 µM; in the data active = activity change below about -50%; inconclusive = mostly about -30% to -49%
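THP-1 cells pretreated 1 hr with compounds (up to 57.5 uM final), then stimulated with LPS (250 ng/mL final) plus ATP (1.25 mM final); secreted IL-1B measured by AlphaLISA after 16 hr, decreased signal indicating inhibition.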
TDP1 block: TDP1 (human) enzyme inhibition; Q9NUW8; recombinant TDP1, AlphaScreen DNA substrate cleavage; Potency, µM (doses to about 130 µM), for the others: at the top dose activity change, negative = inhibition, usual class: inhibitors; 350,000 tested, 0.28% active; AID 485290; note: potency is the fitted concentration of half-maximal effect; nearly all actives have a fitted effect of over 40% in size
Target sequence (Q9NUW8 whole entry, looked up): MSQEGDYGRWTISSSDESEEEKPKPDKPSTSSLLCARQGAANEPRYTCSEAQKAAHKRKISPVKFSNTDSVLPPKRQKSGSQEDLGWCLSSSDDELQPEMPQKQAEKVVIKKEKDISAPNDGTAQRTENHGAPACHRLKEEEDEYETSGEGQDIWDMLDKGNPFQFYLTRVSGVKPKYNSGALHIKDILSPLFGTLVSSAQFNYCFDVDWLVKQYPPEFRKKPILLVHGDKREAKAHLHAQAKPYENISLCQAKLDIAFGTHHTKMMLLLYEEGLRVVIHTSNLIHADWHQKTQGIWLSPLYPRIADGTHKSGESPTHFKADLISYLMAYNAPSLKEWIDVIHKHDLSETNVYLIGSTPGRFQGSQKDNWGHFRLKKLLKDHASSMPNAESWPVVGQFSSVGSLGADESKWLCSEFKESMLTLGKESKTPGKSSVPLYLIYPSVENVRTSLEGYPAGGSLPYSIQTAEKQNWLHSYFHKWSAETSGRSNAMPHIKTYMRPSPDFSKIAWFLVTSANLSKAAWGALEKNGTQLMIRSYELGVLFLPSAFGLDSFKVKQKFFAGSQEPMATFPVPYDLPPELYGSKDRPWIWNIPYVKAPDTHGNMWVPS
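Recombinant E. coli-expressed Tdp1 (1 nM) preincubated with compound 15 min at RT, then 5'-biotin/3'-phosphotyrosine-FITC DNA substrate (15 nM) added for 5 min. AlphaScreen beads (10 ug/ml) added, 10 min RT; tyrosine-FITC cleavage read as signal loss.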
ELG1 repair inh: ELG1-dependent DNA repair inhibition | HEK293T ELG1-luciferase reporter, luminescence, 16 h; DNA damage induced by 5-fluorouridine | Potency, µM (highest dose often 46.1 µM), for the others: at the top dose activity change, negative = inhibition, actives largely listed as inhibitors | 330,000 tested, 2.3% active | AID 504467; note: potency is the fitted concentration of half-maximal effect; nearly all actives have a fitted effect of over 55% in size
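In this reporter screen, reduction of luminescence relative to DMSO vehicle indicated activity. Compounds and 5-fluorouridine were added together to 2,000 cells per well, incubated for 16 hr at 37 °C, then developed with ONE-Glo.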
Active calls of the source: *; ? = inconclusive; . = no result given; [ ] = another dose, or the depositor's remark. Unless noted, calls come from the whole dose curve; as a rule, active = well fitted curve in the direction sought with a large enough effect; inconclusive = small, poorly fitted or top-dose-only effect, or another doubt; inactive = no such curve, though single readings can be large; an effect the other way counts as inactive or inconclusive. % is set by controls: 0 for no effect and ±100 for the full control effect.

SMILES | TDP1 cell CPT | Giardia killer | TDP1 cell noCPT | IL1B secr inh | TDP1 block | ELG1 repair inh
O=C(Nc1nc2ccccc2[nH]1)c1ccccc1F | ? | -89* | 12µM* | 1 | 5% | ?
CN1C(=O)N(CC(=O)Nc2cccc(S(=O)(=O)N(C)c3ccccc3)c2)C(=O)C12CCCCC2 | ? | -5 | 21µM* | -20 | 0% | -5%
COc1ccc(CN([C@H](CO)CC(C)C)S(=O)(=O)N(Cc2ccccc2)[C@H](CO)CC(C)C)cc1 | ? | 8 | 23µM* | -88* | -1% | ?
Cn1c(CSCc2ccc(Cl)cc2)nnc1SCC(=O)Nc1nccs1 | ? | -7 | ? | -2 | -3% | ?
CSc1nc(N2CCOCC2)c2c3c(sc2n1)CCCC3 | ? | -24 | 13µM* | -4 | -2% | -3%
CCN1CCOC(CC(=O)Nc2cccc([N+](=O)[O-])c2)C1=O (centres undefined) | ? | -4 | ? | . | . | ?
C[C@H](CO)N1C[C@H](C)[C@@H](CN(C)Cc2ccc3c(c2)OCO3)Oc2cc(Br)ccc2S1(=O)=O | 21µM* | . | 7.3µM* | 27 | . | .
Cc1c(O)c2cccnc2[nH]c1=O | 5% | 0 | 2% | -4 | 0% | 10%
CCN(CC)S(=O)(=O)c1cc(NC(=O)C2CC(=O)N(Cc3ccccc3)C2)ccc1Cl (centres undefined) | ? | -17 | 16µM* | -14 | 2% | ?
Oc1cc(-c2nc3ccccc3s2)cc2c1OCCN(Cc1cccn1-c1ccccn1)C2 | 2% | . | 0% | . | . | .
CC(C)n1c(O)c(N=NC(=O)CNC(=O)CCc2ccccc2)c2ccccc21 | 5% | 19 | ? | -1 | . | 0%
CN(C)Cc1c(C(=O)N/N=C/c2cccc(OCc3ccc(F)cc3)c2)nnn1-c1nonc1N | -2% | -12 | -11% | 12 | 0% | ?
Cc1cc(N)n(-c2ncnc3scc(-c4ccc(Cl)cc4)c23)n1 | -1% | 6 | -21% | 32 | 2%[56.1 µM] | -1%
COc1ccc(/C=C/C(=O)Nc2cc(C(F)(F)F)ccc2Cl)cc1OC | 29µM* | -9 | ? | ? | -1% | -25%
Cc1ccc2c(c1)CCCN2CC(=O)Nc1cc(S(=O)(=O)N2CCCC2)ccc1Cl | 21µM* | 15 | 15µM* | 12 | 8% | 2%
N#CCCn1nc(-c2ccccc2)cc1Nc1ccccc1NC(=O)C(F)(F)F | -20% | -6 | -28% | -7 | -1% | -10%
COc1cccc(C(=O)Nc2ccc3nc(SCC(=O)N4CCc5ccccc54)sc3c2)c1 | 3.3µM* | . | 4.6µM* | . | 2% | .
Cc1cccc(C(=O)NC(=S)Nc2cccc3nc(C)ccc23)c1 | ? | 28 | ? | 0 | -16% | 6%
Cc1nnsc1C(=O)N/N=C/c1ccc2ccccc2c1O | 1µM* | 1 | 0.82µM* | 57 | 8% | ?
CCOCCCNC(=O)C(c1ccccc1)N(Cc1ccc2c(c1)OCO2)C(=O)c1ccccc1O (centres undefined) | 4% | -1 | -22% | -9 | 3% | -3%
CCN(C(=O)COC(=O)C1CC1)c1c(N)n(Cc2ccccc2)c(=O)[nH]c1=O | -3% | 35 | 4% | -23 | 2% | 12%
CC(=O)c1sc(NC(=O)CS(=O)(=O)c2ccc(F)cc2)nc1C | 13% | 0 | -5% | 22 | -6% | ?
Cc1ccc(Cn2cc(/C=N/Nc3ccc([N+](=O)[O-])cn3)c3ccccc32)cc1 | ? | 17 | 16µM* | 2 | 4% | -16%
C[C@H]1CN=C(N(C)C)N1CCc1ccccc1 | 3% | 5 | -4% | 13 | -7% | -15%
Cn1c(=O)oc2cc(S(=O)(=O)N3CCN(c4ccccc4F)CC3)ccc21 | 0% | -12 | -7% | 50 | 3% | 14%
SMILES | TDP1 cell CPT | Giardia killer | TDP1 cell noCPT | IL1B secr inh | TDP1 block | ELG1 repair inh
COc1ccc(N=C2SC(CC(=O)Nc3ccc(OC)cc3OC)C(=O)N2C)cc1 (centres undefined) | -9% | 3 | -22% | 12 | 2% | -27%
COc1c(OC(C)=O)ccc(/C=C/c2ccc3ccccc3n2)c1[N+](=O)[O-] | ? | 4 | ? | -5 | 6% | ?
CCS(=O)(=O)c1nc(S(=O)(=O)c2ccc(Cl)cc2)c(NCc2ccc(Cl)cc2)s1 | ? | . | ? | . | 0% | .
O=C(O)C1CCCN(S(=O)(=O)c2cccs2)C1 (centres undefined) | 3% | 14 | -1% | -1 | 2% | -5%
CN(Cc1cccc(Cl)c1)C(=O)C1CSC2(C)CCC(=O)N12 (centres undefined) | 18µM* | 28 | 21µM* | 15 | 3% | 3%
Cc1ccccc1CC(=O)N1CCCC1 | -10% | -26 | -13% | 1 | 6% | -1%
Cc1ccc2sc(N(Cc3cccnc3)C(=O)Cc3ccccc3)nc2c1C | ? | . | ? | . | 3% | .
O=C(Nc1ccccc1)Nc1ccccc1Br | 15µM* | -15 | ? | -9 | -1% | ?
CN1C2CCC1/C(=C\c1ccccc1)C(=O)/C2=C\c1ccccc1 | 12µM* | 3 | 6.5µM* | -95* | 8% | ?
O=C(Nc1ccc(O)c2c(=O)cc(-c3cccc(Cl)c3)oc12)c1ccc(F)cc1 | ? | 7 | 13µM* | 33 | . | 21%
O=C(Nc1ccc(Cl)cc1)Nc1nnc(CSCc2ccc(Cl)cc2)s1 | 2.6µM* | 10 | 4.1µM* | -61* | 3% | ?
CCOc1cc(CNc2ccc(Br)cc2)cc(Br)c1OCC(=O)NC(C)(C)C | 21µM* | 7 | ? | -26 | 2% | ?
Clc1ccc(-n2ncc3c(NCC4CCCO4)ncnc32)cc1 (centres undefined) | 16µM* | -18 | 16µM* | -14 | 0% | ?
Cc1ccc(Cc2c(-c3ccco3)nc3ccc(Br)cn23)cc1 | ? | . | ? | -16 | . | .
CC1=C(c2ccc(F)cc2)S(=O)(=O)NC1=NCc1ccccc1Cl | -23% | . | -30% | . | 3% | .
O=C(NC1CCCCC1)c1ccc2ccccc2c1O | ? | . | 15µM* | -61* | . | .
